# High-throughput results as filed in PubChem BioAssay.
# KCNQ2 inh = KCNQ2 (rat) channel inhibition | O88943 | CHO-K1 KCNQ2, FluxOR thallium flux, 20 min; hits give low values | B-score at 10 µM | 310,000 tested, 1.1% active;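 active means fluorescence ratio B-score at most minus 3 library SDs, with starting brightness B-score within 2 library SDs, cut at about -5.5 in these data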
# KCNQ2 enhance = potentiators of rat KCNQ2 potassium channel | O88943 | CHO-K1 KCNQ2, FluxOR thallium flux fluorescence; hits give high values | B-score at 10 µM | 310,000 tested, 0.54% active | AID 2239;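 active means fluorescence ratio B-score at least 3 SD of library B-scores, with initial fluorescence B-score within 3 of them, cut at about 5.3 in these data; same plate scores as AID 2156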;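 further: B-score of peak minus minimum over baseline fluorescence ratio after K+ and Tl+ stimulus; positive B-score means potentiation of KCNQ2 with more thallium influx and brighter signal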
# Kir21 conf inh = confirmation of mouse Kir2.1 potassium channel inhibitors | shares compounds with KCNQ2 enhance | 2,300 tested, 41% active | Kir2.1-expressing cells, FluxOR thallium flux fluorescence; hits give low values | Tl flux remaining, % of negative control (hits give low values), % at 10 µM;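 active means Primary-screen hit whose thallium flux fell at least 3 control SD below untreated wells in both duplicates, with normal baseline fluorescence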;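 further: 0% = blank wells without stimulus and 100% = stimulated no-compound controls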
# HEK293 ctr = parental HEK293 activity in Kir2.1 inhibitor counter-screen | FluxOR signal as % of negative control (100 = no effect), % at 10 µM | AID 2105 | 2,300 tested, 19% active | parental HEK293 cells, FluxOR thallium flux fluorescence; 0% = unstimulated blank wells | shares compounds with KCNQ2 enhance;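 active means dye signal at least 3 control SD above or below untreated wells in both duplicates, raw fluorescence within 3, either direction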;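 further: percent is based on the flux ratio of peak minus minimum fluorescence over baseline F0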
# CHO-K1 ctr = alters thallium flux in parental CHO-K1 cells, KCNQ2 counter-screen; FluxOR thallium flux fluorescence; zero = vehicle mean+3SD, 100% = vehicle-minus-blank window; AID 2282; 1,200 tested, 43% active; activity increase over 3SD of controls, % at 10 µM; shares compounds with KCNQ2 enhance;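 active means signal rise of at least 3 SD above the untreated control mean, in both duplicate wells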;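 further: counter screen of KCNQ2 potentiator hits so any rise reflects channel-independent effects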
# KCNQ1 sel pot = human KCNQ1 counter-target activity of KCNQ2 potentiators; CHO KCNQ1 stable, FluxOR thallium flux fluorescence; beyond 3SD, as % of vehicle-control signal; shares compounds with KCNQ2 enhance; activation over 3SD threshold, % at 10 µM; 1,200 tested, 28% active;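 active means fluorescence ratio rise of at least 3 SD of vehicle wells above their mean, in both replicate wells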;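 further: 0% = vehicle mean plus 3 SD and 100% = vehicle minus unstimulated blank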
# KCNQ2 pot conf = confirmation of rat KCNQ2 potassium channel potentiators; shares compounds with KCNQ2 enhance; CHO-KCNQ2 cells, FluxOR thallium flux fluorescence; potentiation, less the hit threshold, % at 10 µM; 1,200 tested, 68% active; AID 2287;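 active means fluorescence ratio rising 3 SD or more over the vehicle control mean in both replicates, plus primary screen hit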;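 further: peak minus minimum thallium fluorescence divided by baseline after K/Tl stimulus; 0% = vehicle mean plus 3 SD and 100% = vehicle minus unstimulated blank difference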
# Kir2-1 sel = mouse Kir2.1 off-target activity of KCNQ2 potentiators. activity over 3SD threshold, % at 10 µM. HEK293 Kir2.1, FluxOR thallium flux fluorescence. shares compounds with KCNQ2 enhance. 1,200 tested, 2% active;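 active means fluorescence ratio rise of at least 3 SD above the vehicle-control mean, seen in both replicates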;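 further: 0% = vehicle mean plus 3 SD and 100% = vehicle minus no-stimulus blank window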
# KCNQ2 W236L MoA = rat KCNQ2 W236L mutant potentiation by KCNQ2 potentiators; current increase over 3SD of negative controls (%), hits give high values, % at 25 µM; shares compounds with KCNQ2 enhance; CHO KCNQ2-W236L, automated patch clamp current; 940 tested, 10% active; AID 2558;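 active means current increase at least 3 SD of the untreated controls above them in both duplicate recordings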
# Target sequence (O88943 whole entry W236L, looked up): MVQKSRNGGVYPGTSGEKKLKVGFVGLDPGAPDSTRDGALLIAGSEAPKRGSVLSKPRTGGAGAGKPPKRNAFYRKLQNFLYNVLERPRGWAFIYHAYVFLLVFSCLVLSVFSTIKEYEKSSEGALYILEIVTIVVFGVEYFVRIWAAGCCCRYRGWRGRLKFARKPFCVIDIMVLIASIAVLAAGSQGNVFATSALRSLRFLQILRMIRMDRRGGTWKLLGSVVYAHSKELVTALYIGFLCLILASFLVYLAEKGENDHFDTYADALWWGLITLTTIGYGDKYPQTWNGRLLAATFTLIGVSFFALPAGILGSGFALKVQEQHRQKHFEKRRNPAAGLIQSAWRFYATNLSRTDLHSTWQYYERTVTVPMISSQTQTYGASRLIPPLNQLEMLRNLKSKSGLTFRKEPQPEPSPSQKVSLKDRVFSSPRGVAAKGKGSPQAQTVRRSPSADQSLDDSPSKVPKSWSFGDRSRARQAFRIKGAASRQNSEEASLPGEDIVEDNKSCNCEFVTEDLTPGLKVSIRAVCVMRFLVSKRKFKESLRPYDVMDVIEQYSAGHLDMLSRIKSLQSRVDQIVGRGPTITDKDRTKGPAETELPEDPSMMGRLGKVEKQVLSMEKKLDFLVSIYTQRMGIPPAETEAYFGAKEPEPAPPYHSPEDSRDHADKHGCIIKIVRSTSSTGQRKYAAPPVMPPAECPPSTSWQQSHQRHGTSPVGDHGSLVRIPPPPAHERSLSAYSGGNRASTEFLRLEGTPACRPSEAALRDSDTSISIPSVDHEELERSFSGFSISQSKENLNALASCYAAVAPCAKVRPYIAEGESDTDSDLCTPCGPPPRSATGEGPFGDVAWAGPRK
# * = called active by the depositor; i = inactive; x = no result shown. This is a sample that favours compounds with a hit; in the whole collection about 1.6% have one here.
SMILES,KCNQ2 inh,KCNQ2 enhance,Kir21 conf inh,HEK293 ctr,others
CN1CCN(CC(=O)N2c3ccccc3C(C)(c3ccc(Cl)cc3)CC2(C)C)CC1 (stereo not given),i,0.07,x,x,
CCc1ccc(OCC(=O)NCc2ccco2)c(Br)c1,i,7.8*,i,i,CHO-K1 ctr=-25;KCNQ1 sel pot=-14;KCNQ2 pot conf=22*;Kir2-1 sel=-21;KCNQ2 W236L MoA=i
S=c1nc(Cc2ccc(Cl)cc2)[nH]c2ccccc12,i,11*,i,158%*,CHO-K1 ctr=-8;KCNQ1 sel pot=-8;KCNQ2 pot conf=6.1*;Kir2-1 sel=-41;KCNQ2 W236L MoA=i
CC(C)n1cnc2c(N(C)c3ccccc3)nc(N(CCN(C)C)Cc3ccccc3)nc21,i,x,48%*,i,
CC1CCCN(Cc2cccc(Oc3ccccc3)c2)C1 (stereo not given),i,x,x,x,
Cc1ccc(NC(=O)COC(=O)C2CC2C)c(S(=O)(=O)N2CCCCC2)c1 (stereo not given),i,5.3*,i,i,CHO-K1 ctr=-14;KCNQ1 sel pot=-17;KCNQ2 pot conf=-23;Kir2-1 sel=-50
Cc1ccccc1Nc1nc(NCc2ccco2)c2ccccc2n1,-6.3*,-6.3,16%*,i,
COc1ccc(OCCC(=O)OCC(=O)Nc2ccc(S(=O)(=O)N3CCOCC3)cc2)cc1,i,0.1,x,x,
O=C(Nc1ccc(F)cc1)NC1CCCCCCC1,i,1.1,x,x,
Cc1ccc(C)c(-n2cc[nH]c2=S)c1,i,0.11,x,x,
O=C(Nc1ccccc1Cl)c1ccccc1Cl,i,x,x,x,
Cc1ccc(SCCC(=O)OCC(=O)NCC2CCCCC2)cc1,i,x,x,x,
COc1cccc(C(=O)N2c3cc(C)ccc3OCC2C(C)(C)C)c1 (stereo not given),i,x,x,x,
COc1ccc(-c2cc(C(=O)N3CCCCCC3)c3ccccc3n2)c(OC)c1,i,x,x,x,
CSc1nc(-c2ccc(C)cc2)[nH]c1S(=O)(=O)c1ccccc1,i,x,x,x,
Cc1ccc(C(C)NC(=S)NC2CCCCC2)c(C)c1 (stereo not given),i,7.3*,x,x,CHO-K1 ctr=70*;KCNQ1 sel pot=-6;KCNQ2 pot conf=-2;Kir2-1 sel=-55;KCNQ2 W236L MoA=8.5%*
CCCCCCCOC(=O)C[N+](C)(C)CCOC1CC2CCC1(C)C2(C)C (stereo not given),i,x,16%*,i,
O=C(OCC(=O)N1CCN(S(=O)(=O)c2ccc(Cl)cc2)CC1)c1cccc(OC(F)F)c1,i,11*,i,i,CHO-K1 ctr=-8;KCNQ1 sel pot=-16;KCNQ2 pot conf=12*;Kir2-1 sel=-29;KCNQ2 W236L MoA=i
CCOC(=O)c1c(-c2ccccc2)csc1NC(=S)NC,i,7.8*,i,220%*,CHO-K1 ctr=-4;KCNQ1 sel pot=-22;KCNQ2 pot conf=7.3*;Kir2-1 sel=-27;KCNQ2 W236L MoA=i
CC(=O)Oc1ccc([C@@H]2COc3c(ccc4c3C=CC(C)(C)O4)C2)c(OC(C)=O)c1,i,x,x,x,
Nc1ccc(S(=O)(=O)Nc2ccc(Cl)nn2)cc1,i,0.68,x,x,
COc1ccc2ccccc2c1CNCc1ccc(C)cc1,i,x,22%*,i,
Cc1[nH]c2ccccc2c1C(=O)CSc1n[nH]c(N)n1,i,x,x,x,
c1coc(CN=C2NC(=NCc3ccco3)c3ccccc32)c1,i,x,35%*,i,
Cc1ccc(NC(=O)OCCN2CCN(Cc3ccccc3)CCC2=O)cc1C,i,x,x,x,
SMILES,KCNQ2 inh,KCNQ2 enhance,Kir21 conf inh,HEK293 ctr,others
Cc1ccc(N2C(=O)CCC(C(=O)O)C2c2cccs2)cc1 (stereo not given),i,0.43,x,x,
CCOc1ccc(OCC(O)CNC2CCN(Cc3ccccc3)CC2)cc1 (stereo not given),i,0.8,x,x,
C[C@@H](NCCc1ccc(O)cc1)[C@@H](O)c1ccc(O)cc1,i,0.08,x,x,
CCCc1nc2sc3c(c2c(=O)n1N)CCC3,i,x,x,x,
CC(=O)Nc1ccccc1OCC(=O)NCCC1=CCCCC1,i,1.3,x,x,
COc1ccc(CC(=O)NCCCSc2ccccc2)cc1OC,i,0.19,x,x,
Cc1ccc(SCC(=O)OCC(=O)N(C)CC(=O)Nc2ccc(F)cc2)cc1C,i,7*,i,i,CHO-K1 ctr=10*;KCNQ1 sel pot=1.0*;KCNQ2 pot conf=-2;Kir2-1 sel=-35;KCNQ2 W236L MoA=i
O=[N+]([O-])c1ccc(-c2nnc(-c3ccccc3)c(N3CCOCC3)n2)cc1,i,x,x,x,
COc1ccc(C(C)C)cc1S(=O)(=O)N1CCN(C)CC1,i,13*,i,i,CHO-K1 ctr=48*;KCNQ1 sel pot=-9;KCNQ2 pot conf=-18;Kir2-1 sel=-36
CCOC(=O)c1c(S(=O)(=O)N(C)C2CCCCC2)c(C)n(C)c1C,i,0.19,x,x,
COc1cc2[nH]c(C(=O)N3CCC(Cc4ccccc4)CC3)cc2c(OC)c1OC,i,x,x,x,
COc1ccc(OCC(=O)N/N=C2\CCCc3ccccc32)cc1,i,x,x,x,
COc1ccc(NS(=O)(=O)c2ccc(Cl)c(C(=O)O)c2)cc1S(=O)(=O)N1CCCCC1,i,x,x,x,
CCOc1ccc(C(=O)Nc2cccc(C(=O)O)c2)cc1Cl,i,1.1,x,x,
O=C(CSc1nccn1Cc1ccccc1)NC1CCCC1,i,0.1,x,x,
CCCCCCC(O)(c1ccccc1)C(CN1CCOCC1)c1ccccc1 (stereo not given),i,0.4,x,x,
CCCC1=NN2C(=N)/C(=C\c3cc(C)n(Cc4ccccc4)c3C)C(=O)N=C2S1,i,12*,i,i,CHO-K1 ctr=21*;KCNQ1 sel pot=-13;KCNQ2 pot conf=-4;Kir2-1 sel=-36;KCNQ2 W236L MoA=i
N=c1n(CCN2CCCCC2)c2ccccc2n1CC(O)c1ccc(Cl)c(Cl)c1 (stereo not given),i,x,36%*,64%*,
Cc1ccc(SC[C@H](Cc2ccccc2)N2CCN(CC(C)C)CCC2=O)cc1,i,x,x,x,
CC1CN(C(=O)CCC(=O)NCCCN2C(C)CCCC2C)c2ccccc2O1 (stereo not given),i,1.2,x,x,
CC1CCc2sc(C(=O)N/N=C/c3ccc(O)cc3)cc2C1 (stereo not given),i,0.2,x,x,
CC1CC(C)CN(CC(O)COCc2ccccc2F)C1 (stereo not given),i,1.4,x,x,
CCOC(=O)C1=C(CS(=O)(=O)c2ccc(F)c(C)c2)NC(=O)NC1c1ccc(O)c(O)c1 (stereo not given),i,x,x,x,
Cc1cc2cc(C(c3nnnn3CC3CCCO3)N3CCCc4ccccc43)c(=O)[nH]c2cc1C (stereo not given),i,0.15,x,x,
COc1ccc(S(=O)(=O)N2CCN(C(=S)NC3CCCCC3)CC2)cc1,i,x,x,x,
CCOC(=O)c1c(NC(=O)C(Sc2ccccc2)c2ccccc2)sc(C(N)=O)c1C (stereo not given),i,x,x,x,
O=[N+]([O-])c1cc(C(F)(F)F)ccc1Sc1nccn1Cc1ccccc1,i,x,58%*,i,
